Compound activity as filed in PubChem BioAssay.
Rows were chosen to be rich in hits. Some 6.8% of all compounds tested hit in one or more screens of this group.
Pf Dd2 inh = P. falciparum Dd2 growth inhibitors, primary screen, SYBR Green fluorescence, single dose replicates | 72 h; active compounds read low | activity change, % at 10 µM | actives 2.3% (n = 94,000) | AID 1159554, 2015; in the data active = activity change below about -80%
T cruzi growth = T. cruzi intracellular proliferation inhibitors, primary screen, cell-based, beta-gal Tulahuen parasites, NIH3T3 host, luminescence | inhibition, % at 8.34 µM | T. cruzi beta-gal in NIH3T3, GalScreen luminescence, 90 h | AID 624255, 2012 | actives 5.9% (n = 77,000);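 active = mean inhibition above about 93%, with at least 55% of replicates each passing it, limit read from the data, passing the limit was not always enough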
C diff growth = C. difficile growth inhibitors, primary screen, HTS; Clostridium difficile clinical isolate growth, OD600, 24 h; active compounds read low; growth activity, negative = inhibition, % at 16 µg/mL (by protocol); actives 0.25% (n = 86,000);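 active = mean growth activity at or below -80% and every replicate also at or below -80%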;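 note: 0% = DMSO wells and -100% = levofloxacin 16 µg/mL wells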
Active calls of the source: *; nt = no result given; ! = not active in a repeat.

SMILES | Pf Dd2 inh | T cruzi growth | C diff growth
COc1ccc2c3c(n(C)c2c1)[C@H](CO)N(Cc1ccccc1F)CC31CN(C(=O)C2CCCC2)C1 | -12.4 | nt | 5.0
COc1ccc(CN(C)C[C@@H]2OCCCC[C@H](C)Oc3ccc(NC(=O)c4ccccc4)cc3C(=O)N([C@H](C)CO)C[C@@H]2C)cc1 | -36.4 | 60.9 | 2.4
Cc1cccc(CN(C)C[C@@H]2OCc3cn(nn3)CCCC(=O)N([C@H](C)CO)C[C@@H]2C)c1 | -17.0 | -32.8 | 2.0
COc1ccc(NC(=O)N(C)C[C@@H]2OCCCC[C@@H](C)Oc3ccc(NS(=O)(=O)c4cccs4)cc3C(=O)N([C@H](C)CO)C[C@@H]2C)cc1 | -8.6 | -23.2 | 4.7
C[C@H](CO)N1C[C@H](C)[C@@H](CN(C)Cc2ccc(Oc3ccccc3)cc2)OCc2ccccc2-c2c(n(C)c3ccccc23)C1=O | -90.8* | nt | 45.7
CO[C@@H]1CN(C)C(=O)c2cc(NC(=O)c3cc(C)on3)ccc2OC[C@@H](C)N(CC2CC2)C[C@@H]1C | 7.1 | -22.7 | nt
COc1cccc(-c2ccc3c(c2)[C@@H]2[C@@H](CCN2C(=O)C2CCCCC2)[C@H](CO)N3)c1 | -89.0* | nt | 35.7
C[C@H]1CN([C@@H](C)CO)C(=O)c2c(c3ccccc3n2C)-c2ccccc2CO[C@@H]1CN(C)Cc1ccccc1C(F)(F)F | -84.9* | nt | 18.2
COc1ccc2c3c(n(C)c2c1)[C@@H](CO)N(CC1CCCC1)CC31CCN(C(=O)CN(C)C)CC1 | -85.0* | nt | 4.9
COc1cccc(C#Cc2ccc([C@@H]3[C@@H](CO)N4C(=O)CN(C(=O)Cc5ccccc5)C[C@H]34)cc2)c1 | -4.4 | nt | -0.9
C[C@@H]1CN([C@H](C)CO)C(=O)Cc2cc(NS(=O)(=O)c3ccccc3)ccc2O[C@H]1CN(C)S(=O)(=O)c1cccs1 | -13.3 | 25.6 | 6.3
COc1cc(CN2C[C@@H]3N[C@H](C2)C3c2ccc(/C=C/c3ccccc3)cc2)cc(OC)c1 (stereo not given in full) | -88.3*! | nt | 10.8
COc1ccc(-c2ccccc2[C@H]2[C@@H](C#N)N(C(=O)C3CCCCC3)[C@H]2CO)cc1 | -92.7* | nt | -1.1
CO[C@@H]1CN(C)C(=O)c2cc(NC(=O)c3nc4ccccc4s3)ccc2OC[C@H](C)NC[C@H]1C | -84.5* | -34.3 | nt
COc1ccc(NC(=O)Nc2ccc3c(c2)C(=O)N([C@@H](C)CO)C[C@@H](C)[C@@H](CN(C)Cc2ccc4c(c2)OCO4)OCCCC[C@H](C)O3)cc1 | -69.7 | 78.6 | 6.7
COc1ccc2c3c([nH]c2c1)[C@H](CO)N(C(=O)NC(C)C)CC31CN(C(=O)c2ccccn2)C1 | -16.7 | nt | nt
COc1ccc(NC(=O)Nc2ccc3c(c2)C(=O)N([C@H](C)CO)C[C@@H](C)[C@H](CN(C)S(=O)(=O)c2ccccc2)OCCCC[C@@H](C)O3)cc1 | -82.5* | -25.6 | -3.8
C[C@@H]1CCCCO[C@@H](CN(C)S(=O)(=O)c2cccs2)[C@@H](C)CN([C@@H](C)CO)C(=O)c2cc(NC(=O)Nc3ccc(C(F)(F)F)cc3)ccc2O1 | -87.1* | 84.4 | 4.9
C[C@@H]1CCCCO[C@@H](CN(C)C(=O)c2ccccc2)[C@H](C)CN([C@H](C)CO)C(=O)c2cc(N(C)C)ccc2O1 | 1.9 | -37.3 | 2.1
O=C(NCCc1ccccc1)[C@H]1[C@H](CO)[C@H]2Cn3c(cccc3=O)[C@H]2N1Cc1cccnc1 | 5.4 | -33.0 | -4.8
COc1cccc(-c2ccc3c(c2)[C@@H]2[C@@H](CCN2S(=O)(=O)c2cn(C)cn2)[C@H](CO)N3)c1 | -81.7* | 65.5 | 5.1
O=C(c1cccnc1)N1CC2(C1)[C@H](c1ccccc1)[C@@H](CO)N2Cc1ccc(Cl)cc1 | -72.5 | nt | 4.9
C[C@H](CO)N1C[C@H](C)[C@H](CN(C)C(=O)Nc2ccc3c(c2)OCO3)Oc2ccc(NC(=O)Nc3ccc(F)cc3)cc2C1=O | 2.4 | 16.3 | -10.5
C[C@@H]1CN([C@@H](C)CO)C(=O)c2cc(NS(=O)(=O)c3cccs3)ccc2O[C@@H](C)CCCCO[C@H]1CN(C)Cc1ccc2c(c1)OCO2 | -54.5 | 25.3 | 4.4
CCCN(C)C[C@@H]1OCCCC[C@@H](C)Oc2ccc(NS(=O)(=O)c3ccc(F)cc3)cc2C(=O)N([C@@H](C)CO)C[C@@H]1C | -39.4 | 86.0 | 10.3
Cc1cccc(-c2ccc([C@H]3[C@H]4CN(Cc5ccncc5)CCCCN4[C@H]3CO)cc2)c1 | -31.6 | 39.3 | 1.8
